From PubChem BioAssay (NCI)
About 83,000 compounds went through this panel and 20% of them were active in at least one assay; those are over-represented in the sample as a whole.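 Compound tested at a single concentration for 48 hours in 96-well plates; a percent growth value below 10 was scored as active.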 Unmarked numbers belong to inactive results. The source made the active and inactive calls.

What follows are compounds tested on OVCAR-4 ovarian (assay: NCI-60 one-dose screen, 48 h (100 = growth as untreated, 0 = no growth, -100 = all killed)). Settings: 10 µM unless noted.
Experimental: Growth inhibition of the OVCAR-4 human tumor cell line is measured as a screen for anti-cancer activity. Cells are grown in 96 well plates and exposed to the test compound for 48 hours. Compounds are tested at a single concentration, which is 10^-5 M for most compounds. The reported endpoint is percent growth (GI% or GIPRCNT), where numbers from 0 - 100% represent growth inhibition, and numbers from -100% - 0 represent cell death. For example, a value of 40 represents 60% growth inhibition. A value of 0 means no net growth occurred over the course of the experiment. A value of -40 indicates 40% of cells at the beginning of the experiment died by the end of the experiment. A value of -100 means all cells are dead at the end of the experiment.
NCI-60 Human Tumor Cell Lines Screen was performed using the standard one-dose NCI protocol, which is described in more detail at https://dtp.cancer.gov/discovery_development/nci-60/default.htm.
Compounds with GIPRCNT values below 10 were considered active. Activity score was based on GIPRCNT using the following formula: […]
Score is 0 for GIPRCNT values of 100 or above, 50 for GIPRCNT values of 0, and 100 for GIPRCNT values of -100.
`COc1ccccc1Nc1cc(O)c2c(=O)cc(-c3ccccc3)oc2c1` showed a growth of 65.6%. With `CCCOc1nc(SCCC)nc2c1cnn2-c1ccccc1` the growth was 99.6%. `Cc1cc2nc(-c3ccccc3)c(-c3ccccc3)nc2cc1C` showed a growth of 98.9%. `CN1CCN(C(=O)OCc2nc3c(N4CCOCC4)nc(-c4ccccc4)nc3n2C)CC1` was tested, and the growth was -86.4% (active). With `O=C(Cc1ccc(/C=C/C(=O)c2ncc[nH]2)cc1)Nc1ccc(C(F)(F)F)cc1` the growth was 51.1%. With `CNC(=O)c1c(NC(=O)c2ccc(C(C)C)cc2)sc2c(CN(C)C)c(O)ccc12` the growth was 98.6%. For `C#CC(=O)Nc1cccc2c1cc(C)n2-c1nc2c(c(NCc3ccccc3)n1)CCCC2`, the growth was -35.7% (active). `C=C(C)[C@H]1CC/C(C)=C/CC[C@]2(C)O[C@H]2CC/C(COC(=O)[C@@H](OC(C)=O)[C@H](NC(=O)c2ccccc2)c2ccccc2)=C\[C@@H]1O` was tested, and the growth was 85.7%. Work on `O=S(=O)(NCCCNc1nccc(-c2c(-c3cccc(O)c3)nc3occn23)n1)c1ccc(Br)cc1` yielded a growth of 118%. `COc1ccc(Cn2nc(-c3cc(OC)c(OC)c(OC)c3)c3c2CCc2cnoc2-3)cc1OC` was tested, and the growth was 70.7%. `CCCCN(CCCC)CCc1c(C)cc(C)c(CCN(CCCC)CCCC)c1O` showed a growth of 30.8%. `CC(=O)c1c[nH]c2ccc(-c3ccnc(Nc4ccc(NC(=O)c5cccc(F)c5)c(CN5CCOCC5)c4)n3)cc12` was tested, and the growth was -18.9% (active). `CCCCc1ccc(Nc2nnc(SCC(=O)NC(=O)NCC)s2)cc1` was tested, and the growth was 104%. For `COc1ccc(C2=C(c3ccccc3)c3ccc(OC(C)=O)cc3OC2(C)C)cc1`, the growth was 88.2%. `C=C(C)[C@@H]1CC[C@]2(C(=O)O)CC[C@]3(C)[C@H](CC[C@@H]4[C@@]5(C)C[C@@H](CC#Cc6ccc(Br)cc6)C(=O)C(C)(C)[C@@H]5CC[C@]43C)[C@@H]12` gave a growth of 30.3%. `CC1(C)CCCN1CCCN1c2ccccc2Sc2ccc(Cl)cc21` gave a growth of 53.2%. For `COc1ccc(-c2c[nH]c(C(=O)O)c2-c2cc(OC)c3c(c2OC)OCO3)cc1`, the growth was 100%. In the case of `CC(N)C(=O)NNc1n[nH]c(=S)n1N` (stereo not given), the growth is reported as 105%. `O=C1NC(=S)NC(=O)C1=Cc1cn(Cc2ccccn2)c2ccccc12` gave a growth of 80.8%. Compound `C=C1C(=O)O[C@H]2[C@H]1CC/C(CNC(=O)/C=C/c1ccc(Br)cc1)=C\CC[C@@]1(C)O[C@@H]21` has a growth of 44.7%. `CC1NC(=S)NC(=O)/C1=C/c1cc(=O)oc2c1ccc1ccccc12` (stereo not given) gave a growth of 95.7%. For `COc1ccc(C(=O)c2cc3c(N)c(C(=O)Nc4ccc(Cl)cc4)sc3nc2C)cc1`, the growth was 21.5%. `Cn1c(=O)c2[nH]c(CCCc3nc4c([nH]3)c(=O)n(C)c(=O)n4C)nc2n(C)c1=O` gave a growth of 118%. Compound `O=c1[nH]c2c(s1)CCCC2CN1CCCCC1` (stereo not given) has a growth of 113%. `COc1cc(C2CC(c3cccc(Nc4ccncc4)c3)=NN2c2ccc(Cl)cc2)cc(OC)c1OC` (stereo not given) was tested, and the growth was 6.52% (active). With `COc1ccc(C(=O)c2cc3c(N)c(C(=O)Nc4cccc5ccccc45)sc3nc2C)cc1` the growth was 37.2%. `COc1cc(NCCCN(CC(C)C)C2CCCC2)c2ncccc2c1` gave a growth of 22.5%. `N#Cc1c(Nc2ccccc2)nn2cc(-c3nc4ccccc4s3)c(N)nc12` was tested, and the growth was -13.7% (active). In the case of `O=C1NC(=O)C(=Cc2cn(Cc3ccccn3)c3ccccc23)C(=O)N1`, the growth is reported as 93.4%. Compound `CCCCCCCCCCCCC1CCC/C=C\CCC(=O)O1` (stereo not given) has a growth of 109%. `COc1ccc(/C=C(/c2ccccc2)[N+](=O)[O-])cc1` was tested, and the growth was -59.5% (active). Work on `COc1cc(OC)cc(C2C3=C(COC3=O)Nc3cc(OC)ccc32)c1` (stereo not given) yielded a growth of 49.4%. For `O=C(O)c1ccc[n+](CC(=O)N2CCN(c3cc4c(cc3F)c(=O)c(C(=O)O)cn4C3CC3)CC2)c1`, the growth was 60.4%. With `Cn1/c(=N/NC(N)=S)ccc2ccccc21` the growth was 93.3%. In the case of `CC(C)(C#N)N1CCN(c2ccccc2Cl)CC1`, the growth is reported as 119%. `C/C(=C(/c1ccccc1)c1ccc(OCC(O)CNCCN2CCOCC2)cc1)c1ccccc1` (stereo not given) was tested, and the growth was 70.3%. In the case of `C[C@]12CCc3nc(Nc4cccc(O)c4)sc3C1=CC[C@@H]1[C@@H]2CC[C@]2(C)/C(=N\NC(N)=S)CC[C@@H]12`, the growth is reported as 39%. For `Cc1ccc(C2CC(c3cccc(Nc4ccncc4)c3)=NN2c2ccccc2)cc1` (stereo not given), the growth was -86.5% (active). `CCCCCCCCCCCCCCCC(=O)OC[C@@]1(O)C[C@@]23CC[C@@H]4C(C)(C)CCC[C@@]4(C)[C@@H]2CC[C@H]1C3` was tested, and the growth was 97.7%. `CCN(CC)CCCC(C)Nc1cc(-c2cccc(OC(F)(F)F)c2)nc2ccc(N3CCCC3)cc12` (stereo not given) was tested, and the growth was 34.8%.
